# According to PubChem BioAssay (NCI):
# Compounds without any hit were thinned out: in the full panel of roughly 79,000, 15% have a hit. Values without a mark were called inactive. Activity calls are given as the source filed them. Rule as the data show it: active = growth inhibition above about 70%; inactive = the rest.
# Columns and labels:
# [1] = NCI Yeast Anticancer Drug Screen. Data for the rad52 strain (AID 147);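 also: 0% = growth of vehicle-treated control cultures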; details: S. cerevisiae rad52 mutant growth inhibition, active compounds read high
# Outline: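 Here a repair-compromised yeast strain receives each compound; its growth is then quantified and normalised to vehicle-only controls.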
# [2] = NCI Yeast Anticancer Drug Screen. Data for the wt1 strain (AID 149);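 also: 0% = growth of vehicle-treated wt1 cultures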; details: S. cerevisiae wt1 strain (SPY 50644) growth inhibition, active compounds read high
# Outline: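 Growth inhibition read against vehicle controls after compound exposure of the wt1 yeast strain.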
# [3] = NCI Yeast Anticancer Drug Screen. Data for the mgt1 strain (AID 153); details: S. cerevisiae mgt1 mutant growth inhibition, active compounds read high
# Outline: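 Measured: inhibition of mgt1 yeast growth by compound, normalized to vehicle-treated cultures.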
# [4] = NCI Yeast Anticancer Drug Screen. Data for the rad50 strain (AID 155);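 also: 0% = growth of vehicle-only cultures of the same strain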; details: S. cerevisiae rad50 strain growth inhibition, active compounds read high
# Outline: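 Readout: growth inhibition relative to vehicle-treated cultures. Compound exposure was carried out in a genetically defined yeast strain deficient in DNA damage repair.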
# [5] = NCI Yeast Anticancer Drug Screen. Data for the mec2-1 strain (AID 157); details: S. cerevisiae mec2-1 strain, active compounds read high
# Outline: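 Using mec2-1 yeast: add compound, measure growth, express inhibition versus vehicle-treated cultures.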
# [6] = NCI Yeast Anticancer Drug Screen. Data for the rad14 strain (AID 159);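 also: 0% = growth of vehicle-treated control cultures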; details: S. cerevisiae rad14 strain growth inhibition, active compounds read high
# Outline: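 Growth inhibition vs vehicle controls; genetically altered yeast strain (DNA damage repair defect) treated with test compounds.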
# [7] = NCI Yeast Anticancer Drug Screen. Data for the sgs1 mgt1 strain (AID 161);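 also: 0% = growth of cultures given vehicle only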; details: S. cerevisiae sgs1 mgt1 strain, active compounds read high
# Outline: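 Growth of a repair-deficient yeast mutant was monitored after compound treatment and expressed as inhibition relative to vehicle-treated cultures.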
# [8] = NCI Yeast Anticancer Drug Screen. Data for the CLN2oe strain (AID 163);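 also: 0% = growth of vehicle-only control cultures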; details: S. cerevisiae CLN2oe strain, active compounds read high
# Outline: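 Whole-cell yeast growth assay. A strain engineered for altered cell-cycle control received compound, and inhibition relative to vehicle-treated cultures was recorded.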
# [9] = NCI Yeast Anticancer Drug Screen. Data for the cln2 rad14 strain (AID 165);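 also: 0% = growth equal to vehicle treated cultures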; details: S. cerevisiae cln2 rad14 strain, active compounds read high
# Outline: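 Yeast strain cln2 rad14, bearing defects in cell cycle control and DNA repair, serves as the test system; values reflect growth inhibition compared with vehicle.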
# [10] = NCI Yeast Anticancer Drug Screen. Data for the bub3 strain (AID 167); details: S. cerevisiae bub3 mutant strain, active compounds read high
# Outline: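 Readout: yeast growth inhibition, expressed relative to vehicle-only wells. The test organism is a mutant strain from a panel with lesions in DNA repair or checkpoint genes.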
# [11] = NCI Yeast Anticancer Drug Screen. Data for the wt2 strain (AID 169);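 also: 0% = growth of vehicle-treated yeast cultures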; details: S. cerevisiae wt2 strain growth inhibition, active compounds read high
# Outline: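 Treated yeast vs. vehicle-treated yeast: growth inhibition determined.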
# [12] = NCI Yeast Anticancer Drug Screen. Data for the mlh1 strain (AID 171);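 also: 0% = growth of vehicle-treated control cultures of the same strain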; details: S. cerevisiae mlh1 strain growth inhibition, active compounds read high
# Outline: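 A yeast strain with a defined genetic lesion serves as the test organism. Cultures receive compound or vehicle, and growth is measured.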
# [13] = NCI Yeast Anticancer Drug Screen. Data for the mlh1 rad18 strain (AID 175); details: S. cerevisiae mlh1 rad18 strain growth inhibition, active compounds read high
# Outline: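 Steps: expose repair-defective yeast to compound; measure growth; express inhibition against vehicle-treated controls.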
# [14] = NCI Yeast Anticancer Drug Screen. Data for the rad18 strain (AID 177); details: S. cerevisiae rad18 mutant growth inhibition, active compounds read high
# Outline: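 Measured value is growth inhibition of a yeast strain bearing a DNA repair alteration, referenced to vehicle-treated cells.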
# [15] = NCI Yeast Anticancer Drug Screen. Data for the rad50EPP+ strain (AID 151);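 also: 0% = growth of vehicle-treated control cultures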; details: S. cerevisiae rad50 mutant strain, active compounds read high
# Outline: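 Read-out is yeast growth inhibition relative to vehicle; cells used were the rad50EPP+ strain.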
# [16] = NCI Yeast Anticancer Drug Screen. Data for the sgs1 strain (AID 173);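 also: 0% = growth of vehicle-only control cultures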; details: S. cerevisiae sgs1 mutant, active compounds read high
# Outline: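 A genetically defined yeast mutant is incubated with the test compound, and its growth is compared to that of the same strain given vehicle.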
# [17] = at 5.0 µM (retest, dose inferred, filed as 0.5)
# [18] = at 50.0 µM (retest, dose inferred, filed as 5.0)
structure (smiles),measurement,setting,value
C/C(=N\NC(N)=O)C(CN1CCOCC1)C(c1ccccc1)c1c(O)c2ccccc2oc1=O (stereo unspecified),growth inhibition,[1]; at 1.2 µM,1%
same,growth inhibition,[1]; at 3.7 µM,2%
same,growth inhibition,[1]; at 11.0 µM,0%
same,growth inhibition,[1]; at 33.0 µM,1%
same,growth inhibition,[1]; at 100.0 µM,-1%
same,growth inhibition,[2]; at 1.2 µM,6%
same,growth inhibition,[2]; at 3.7 µM,1%
same,growth inhibition,[2]; at 11.0 µM,1%
same,growth inhibition,[2]; at 33.0 µM,0%
same,growth inhibition,[2]; at 100.0 µM,-1%
same,growth inhibition,[3]; at 1.2 µM,-2%
same,growth inhibition,[3]; at 3.7 µM,2%
same,growth inhibition,[3]; at 11.0 µM,-3%
same,growth inhibition,[3]; at 33.0 µM,0%
same,growth inhibition,[3]; at 100.0 µM,-24%
same,growth inhibition,[4]; at 1.2 µM,-1%
same,growth inhibition,[4]; at 3.7 µM,6%
same,growth inhibition,[4]; [17],89% (active)
same,growth inhibition,[4]; at 11.0 µM,9%
same,growth inhibition,[4]; at 33.0 µM,5%
same,growth inhibition,[4]; [18],89% (active)
same,growth inhibition,[4]; at 50.0 µM,70.2% (active)
same,growth inhibition,[4]; at 100.0 µM,-6%
same,growth inhibition,[5]; at 1.2 µM,4%
same,growth inhibition,[5]; at 3.7 µM,6%
same,growth inhibition,[5]; [17],13%
same,growth inhibition,[5]; at 11.0 µM,6%
same,growth inhibition,[5]; at 33.0 µM,7%
same,growth inhibition,[5]; [18],13%
same,growth inhibition,[5]; at 50.0 µM,53.6%
same,growth inhibition,[5]; at 100.0 µM,4%
same,growth inhibition,[6]; at 1.2 µM,7%
same,growth inhibition,[6]; at 3.7 µM,8%
same,growth inhibition,[6]; at 11.0 µM,2%
same,growth inhibition,[6]; at 33.0 µM,2%
same,growth inhibition,[6]; at 100.0 µM,3%
same,growth inhibition,[7]; [17],89% (active)
same,growth inhibition,[7]; [18],89% (active)
same,growth inhibition,[7]; at 50.0 µM,78.2% (active)
same,growth inhibition,[8]; at 1.2 µM,4%
same,growth inhibition,[8]; at 3.7 µM,3%
same,growth inhibition,[8]; at 11.0 µM,4%
same,growth inhibition,[8]; at 33.0 µM,4%
same,growth inhibition,[8]; at 100.0 µM,-2%
same,growth inhibition,[9]; [17],-7%
same,growth inhibition,[9]; [18],-7%
same,growth inhibition,[9]; at 50.0 µM,59.9%
same,growth inhibition,[10]; at 1.2 µM,4%
same,growth inhibition,[10]; at 3.7 µM,1%
same,growth inhibition,[10]; [17],-7%
same,growth inhibition,[10]; at 11.0 µM,2%
same,growth inhibition,[10]; at 33.0 µM,5%
same,growth inhibition,[10]; [18],-7%
same,growth inhibition,[10]; at 50.0 µM,68%
same,growth inhibition,[10]; at 100.0 µM,1%
same,growth inhibition,[11]; at 1.2 µM,2%
same,growth inhibition,[11]; at 3.7 µM,0%
same,growth inhibition,[11]; at 11.0 µM,0%
same,growth inhibition,[11]; at 33.0 µM,-2%
same,growth inhibition,[11]; at 100.0 µM,-4%
same,growth inhibition,[12]; at 1.2 µM,-2%
same,growth inhibition,[12]; at 3.7 µM,1%
same,growth inhibition,[12]; at 11.0 µM,0%
same,growth inhibition,[12]; at 33.0 µM,-3%
same,growth inhibition,[12]; at 100.0 µM,1%
same,growth inhibition,[13]; [17],40%
same,growth inhibition,[13]; [18],40%
same,growth inhibition,[13]; at 50.0 µM,63.2%
same,growth inhibition,[14]; at 1.2 µM,2%
same,growth inhibition,[14]; at 3.7 µM,0%
same,growth inhibition,[14]; at 11.0 µM,6%
same,growth inhibition,[14]; at 33.0 µM,1%
same,growth inhibition,[14]; at 100.0 µM,-7%
Oc1cccc2nc3ccccc3nc12,growth inhibition,[2]; at 1.2 µM,-55%
same,growth inhibition,[2]; at 3.7 µM,-46%
same,growth inhibition,[2]; at 11.0 µM,-30%
same,growth inhibition,[2]; at 33.0 µM,1%
same,growth inhibition,[2]; at 100.0 µM,88% (active)
same,growth inhibition,[15]; at 1.2 µM,-47%
same,growth inhibition,[15]; at 3.7 µM,-31%
same,growth inhibition,[15]; at 11.0 µM,6%
same,growth inhibition,[15]; at 33.0 µM,63%
same,growth inhibition,[15]; at 100.0 µM,96% (active)
same,growth inhibition,[3]; at 1.2 µM,-22%
same,growth inhibition,[3]; at 3.7 µM,-14%
same,growth inhibition,[3]; at 11.0 µM,6%
same,growth inhibition,[3]; at 33.0 µM,20%
same,growth inhibition,[3]; at 100.0 µM,91% (active)
same,growth inhibition,[4]; at 1.2 µM,-4%
same,growth inhibition,[4]; at 3.7 µM,-8%
same,growth inhibition,[4]; [17],-14%
same,growth inhibition,[4]; at 11.0 µM,5%
same,growth inhibition,[4]; at 33.0 µM,54%
same,growth inhibition,[4]; [18],73% (active)
same,growth inhibition,[4]; at 50.0 µM,65.4%
same,growth inhibition,[4]; at 100.0 µM,95% (active)
same,growth inhibition,[5]; at 1.2 µM,-48%
same,growth inhibition,[5]; at 3.7 µM,-44%
same,growth inhibition,[5]; [17],9%
same,growth inhibition,[5]; at 11.0 µM,-33%
same,growth inhibition,[5]; at 33.0 µM,24%
same,growth inhibition,[5]; [18],47%
same,growth inhibition,[5]; at 50.0 µM,68.5%
same,growth inhibition,[5]; at 100.0 µM,94% (active)
same,growth inhibition,[6]; at 1.2 µM,-31%
same,growth inhibition,[6]; at 3.7 µM,-32%
same,growth inhibition,[6]; at 11.0 µM,-27%
same,growth inhibition,[6]; at 33.0 µM,19%
same,growth inhibition,[6]; at 100.0 µM,92% (active)
same,growth inhibition,[7]; [17],-4%
same,growth inhibition,[7]; [18],29%
same,growth inhibition,[7]; at 50.0 µM,21%
same,growth inhibition,[8]; at 1.2 µM,-27%
same,growth inhibition,[8]; at 3.7 µM,-14%
same,growth inhibition,[8]; at 11.0 µM,-22%
same,growth inhibition,[8]; at 33.0 µM,6%
same,growth inhibition,[8]; at 100.0 µM,93% (active)
same,growth inhibition,[9]; [17],1%
same,growth inhibition,[9]; [18],13%
same,growth inhibition,[9]; at 50.0 µM,35.4%
same,growth inhibition,[10]; at 1.2 µM,-31%
same,growth inhibition,[10]; at 3.7 µM,-28%
same,growth inhibition,[10]; [17],-3%
same,growth inhibition,[10]; at 11.0 µM,-16%
same,growth inhibition,[10]; at 33.0 µM,-4%
same,growth inhibition,[10]; [18],35%
same,growth inhibition,[10]; at 50.0 µM,47.2%
same,growth inhibition,[10]; at 100.0 µM,94% (active)
same,growth inhibition,[11]; at 1.2 µM,-48%
same,growth inhibition,[11]; at 3.7 µM,-44%
same,growth inhibition,[11]; at 11.0 µM,-39%
same,growth inhibition,[11]; at 33.0 µM,-9%
same,growth inhibition,[11]; at 100.0 µM,75% (active)
same,growth inhibition,[12]; at 1.2 µM,-58%
same,growth inhibition,[12]; at 3.7 µM,-33%
same,growth inhibition,[12]; at 11.0 µM,-27%
same,growth inhibition,[12]; at 33.0 µM,12%
same,growth inhibition,[12]; at 100.0 µM,92% (active)
same,growth inhibition,[16]; at 1.2 µM,-43%
same,growth inhibition,[16]; at 3.7 µM,-44%
same,growth inhibition,[16]; at 11.0 µM,-41%
same,growth inhibition,[16]; at 33.0 µM,-18%
same,growth inhibition,[16]; at 100.0 µM,86% (active)
same,growth inhibition,[13]; [17],-41%
same,growth inhibition,[13]; [18],58%
same,growth inhibition,[13]; at 50.0 µM,64.5%
same,growth inhibition,[14]; at 1.2 µM,-29%
same,growth inhibition,[14]; at 3.7 µM,-26%
same,growth inhibition,[14]; at 11.0 µM,-14%
same,growth inhibition,[14]; at 33.0 µM,27%
same,growth inhibition,[14]; at 100.0 µM,93% (active)
